Data published in ChEMBL document CHEMBL4513216, “Probing the Open Global Health Chemical Diversity Library for Multistage-Active Starting Points for Next-Generation Antimalarials” (ACS Infect Dis, 2020).
The whole screen tested about 69,000 compounds, of which about 8,600 (12%) showed an effect of 50% or more. This excerpt belongs to a sample that is enriched for strong results.

Tested on: Plasmodium berghei
Experiment: Screen against P. berghei liver stage (PbLuc), transformed with Luciferase, at 10uM
Assay type: functional, HepG2
Details: tested at 10 uM

Compound | INHIBITION [%]
CCN(CC)C(=O)N1CCN(C(=O)C2CCCc3[nH]ncc32)CC1 (configuration not stated) | 67.5
Cn1cnc(S(=O)(=O)N2CC3(CCN(c4ccccc4)C3)C2)c1 | 53
Cc1ccc(OCC(=O)Nc2cc(C(=O)O)cc(S(C)(=O)=O)c2)cc1C | 45.6
NC(=O)C1CCCN(c2ccc(CNC(=O)c3cnsn3)cc2)C1 (configuration not stated) | 60.5
COC(=O)CC1c2cccnc2C(=O)N1Cc1ccccc1 (configuration not stated) | 36.6
Cc1c(C(=O)N2CCC(O)(CN(C)C)C2)c2ccccc2n1C (configuration not stated) | 35.2
CC(=O)N1CCN([C@@H]2CC[C@@H](NC(=O)c3cc(C)cs3)[C@H]2O)CC1 | 33.7
Cc1nn(C(C)C)c(C)c1NC(=O)Nc1cccnc1N1CCCC1 | 26.9
Cc1nnc(CN2CCC3(CCC(=O)N(C4CCC(O)CC4)C3)CC2)o1 (configuration not stated) | 26
COCCN(C)CC(=O)N1CCCC2(CCC(=O)N(CC3CC3)C2)C1 (configuration not stated) | 29.4
Cc1nn(C)c(N2CCOCC2)c1CNCc1cscn1 | 27.0165
CC(NCc1ccccc1Br)c1ccc2[nH]c(=O)[nH]c2c1 (configuration not stated) | 51.6
O=C(c1ccncc1)N1CCOC2(CCCN(c3nncs3)C2)C1 (configuration not stated) | 58.4
CCCc1nnc(N2CCN(c3cccc(C)c3C)CC2)o1 | 30.1
Cc1ccc(C(=O)N2CCN(Cc3cccs3)CC2)n1C | 19.4
CCN(CC)C(=O)c1cnc(Sc2nccn2C)c(Cl)c1 | 48
CCc1c(C)sc2nc3n(CCN4CCCCC4)nc(SC)n3c(=O)c12 | 35.1
Cc1cc(NC(=O)CN2CCC(N3CCNC3=O)CC2)on1 | -71.2
COc1cc(CCC(=O)N2CCC(c3cnccn3)CC2)on1 | 36.15
COCc1ncc(CN2C[C@@H](C(=O)O)[C@H](C(C)C)C2)cn1 | 24.2
COCCOc1cccc(CNCc2ccc(-n3cncn3)nc2)c1 | -9.8
CC(C)OCc1ncn2c1CN(Cc1ccoc1)CCC2 | 59
Cc1cnc(CN2CCCC2c2noc(C(C)C)n2)cn1 (configuration not stated) | 9.54
Cc1cnc(C)c(Oc2ccc(CN3CCCC3)cc2Cl)n1 | 89.4
CC1c2ncc(Cn3cccn3)n2CCN1c1ncccn1 (configuration not stated) | 23.1
COCCCC(=O)NCc1cccc(NC(N)=O)c1 | 15.8

Compound | INHIBITION [%]
Cc1ccc(O)c(C(=O)N2CCCC2CC(=O)c2cnn(C)c2)c1 (configuration not stated) | 50.2
Cc1nc(NC(=O)CN2CCOC(Cn3cccn3)C2)sc1C (configuration not stated) | 60.4
O=C(c1cnc(NCC2CCCO2)c(Cl)c1)N1CCCCC1 (configuration not stated) | 32.2
CCc1[nH]c2c(CNc3cc(C)nc(NC)n3)cc(C)cc2c1C | 87.9
O=C(c1cccn1Cc1cccs1)N1CCC(C(=O)N2CCCC2)CC1 | 11.6
c1ccc(-c2nnc3sc(CCN4CCCCCC4)nn23)cc1 | 30.8
Cc1cnc(CN2CCC(N(C)Cc3noc(C4CC4)n3)C2)o1 (configuration not stated) | 33.3
CN1CCCC1CNC(=O)CCOc1ccc(Cl)cc1 (configuration not stated) | -11.98
CCc1nnc(CN(C)C[C@@H]2CCCN3CCCC[C@H]23)o1 | 5.46
COc1ccc2c(c1)C(C(=O)NCCN1CCNC1=O)CC(=O)N2 (configuration not stated) | 5.36
CC(NC(=O)NCCn1ccnc1)c1ccc2c(c1)OCCO2 (configuration not stated) | 31.8
CC(CC(=O)O)CC(=O)Nc1sc2c(c1C(N)=O)CCc1ccccc1-2 (configuration not stated) | 27.5
Cc1cccc(CN2CC3(CCN(C(=O)N(C)C)CC3)OCC2=O)n1 | 30.3
COCCNC(=O)CCc1c(C)nn(-c2nc(C)c(C)c(=O)[nH]2)c1C | -8.69
CCOCC(=O)N1CC[C@H]2OCC[C@@]2(COc2ncccc2F)C1 | -23.4
CCN1C[C@@H]2C[C@H](C(=O)NCc3cccnc3)[C@H](C1)O2 | 50
O=C(NCCC1CN(Cc2c[nH]cn2)CCO1)c1ccccc1O (configuration not stated) | 18.6
O=C(NCCNS(=O)(=O)c1ccc(C(F)(F)F)cc1)c1ccoc1 | 0.266
c1cc(-c2nnc([C@H]3CCN(C4CCOCC4)C3)o2)ccn1 | 54
NC(=O)CN1CC2(CCC1=O)CCN(Cc1ccc(F)cc1Cl)CC2 | 31.7
Cc1nc(-c2cnn(C)c2)nc2c1CN(C(=O)c1cccn1C)CC2 | -6.46
Cc1ccc(OC2(C(=O)O)CCN(C(=O)CCc3ccco3)CC2)cc1 | 31.4
O=C1CC2(CCCNC2)C(=O)N1Cc1ccccc1 (configuration not stated) | 27.4
O=C(NCc1cccs1)c1nc2c(o1)CN(CC1CC1)C2 | -31.4
CN(C)CCN1C(=O)CCC12CCCN(C(=O)c1cccnc1)CC2 (configuration not stated) | -38.1
CN(C)C(=O)NCc1nnn2c1CN(CC1CCOCC1)CCC2 | -51
